Results: PubChem BioAssay (NCI)
Several values for one entry are separate records, joined by “and”; a condition that tells them apart may be missing. Identical values can stand only once. About 83,000 compounds went through this panel and 20% of them were active in at least one assay; those are over-represented in the sample as a whole.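 96-well plates, one dose, 48 hours. Percent growth reported; active if below 10.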 A number with no mark means an inactive call. Activity calls are given as the source filed them.

Each compound was assayed on PC-3 prostate (assay: NCI-60 one-dose screen, 48 h (100 = growth as untreated, 0 = no growth, -100 = all killed)). Settings: 1 µM.
Method: Growth inhibition of the PC-3 human tumor cell line is measured as a screen for anti-cancer activity. Cells are grown in 96 well plates and exposed to the test compound for 48 hours. Compounds are tested at a single concentration, which is 10^-5 M for most compounds. The reported endpoint is percent growth (GI% or GIPRCNT), where numbers from 0 - 100% represent growth inhibition, and numbers from -100% - 0 represent cell death. For example, a value of 40 represents 60% growth inhibition. A value of 0 means no net growth occurred over the course of the experiment. A value of -40 indicates 40% of cells at the beginning of the experiment died by the end of the experiment. A value of -100 means all cells are dead at the end of the experiment.
NCI-60 Human Tumor Cell Lines Screen was performed using the standard one-dose NCI protocol, which is described in more detail at https://dtp.cancer.gov/discovery_development/nci-60/default.htm.
Compounds with GIPRCNT values below 10 were considered active. Activity score was based on GIPRCNT using the following formula: […]
Score is 0 for GIPRCNT values of 100 or above, 50 for GIPRCNT values of 0, and 100 for GIPRCNT values of -100.
`CC/C(=C(\c1ccc(O)cc1)c1ccc(OCCN(C)C(=O)CCOCCNC(=O)c2ccc3c(c2)CN([C@@H]2CCC(=O)NC2=O)C3=O)cc1)c1ccccc1` showed a growth of 54.2%.

Same assay, conditions: 10 µM
`CC/C(=C(\c1ccc(O)cc1)c1ccc(OCCN(C)C(=O)CCOCCNC(=O)c2ccc3c(c2)CN([C@@H]2CCC(=O)NC2=O)C3=O)cc1)c1ccccc1` showed a growth of 52.9%.

Same assay, conditions: 10 µM unless noted
Compound `COc1ccc(C2=NN(C(=O)[C@H]3[C@@H](c4ccco4)c4sc(=O)[nH]c4S[C@@H]3C)C(c3ccc4ccccc4c3)C2)cc1` (stereo not given in full) has a growth of 28.6%.
With `Nc1cc(-c2c[nH]c3ccc(Br)cc23)nc2cc(-c3c[nH]c4ccccc34)nn12` the growth was -21.1% (active).
With `COc1ccc(NC(=O)Cn2c(/C=C/c3cccc(OC)c3)nc3ccccc3c2=O)cc1` the growth was 73.9%.
With `C[C@@H](Nc1c(C#N)cnc2ccc(-c3cnc4[nH]ncc4c3)cc12)c1ccccc1` the growth was 13.4%.
Work on `C=CCn1c(O)c(N=Nc2nc(-c3cc4ccccc4oc3=O)cs2)c2ccccc21` yielded a growth of 56.4%.
`CN1C(=O)/C(=C\C(=O)c2cc3ccccc3oc2=O)c2ccccc21` gave a growth of 84.5%.
`O=c1ccc(Cn2c(C(F)(F)F)cc3c(Cl)ncnc32)c[nH]1` showed a growth of 78.4%.
Compound `CC(C)(C)C(=O)c1c2c(c3ccc4c5ccccc5ccc4n13)C(=O)c1ccccc1C2=O` has a growth of 83%.
`NC1(c2ccc(-c3ccc4ncnc(NCc5ccccc5)c4c3)cn2)COC1` was tested, and the growth was 94.4% and 105%.
`CCOC(=O)/C(F)=C/C1CC1CCc1ccc(OCC)cc1` (stereo not given) was tested, and the growth was 85.2%.
`O=C(NNC(=S)NCCc1ccccc1)c1ccc(OCc2nc3ccc(Cl)cc3[nH]2)cc1` showed a growth of 67.1%.
`COc1ccc(/C=C/c2nc3ccccc3c(=O)n2CC(=O)Nc2ccccc2)cc1` showed a growth of 84.7%.
Compound `COc1ccc(/C=C/C(=O)c2ccc(OC)c(S(N)(=O)=O)c2)c(C(F)(F)F)c1` has a growth of 11.2%.
In the case of `CCOc1ccccc1[C@H]1C(C(=O)c2ccc(Cl)cc2)C2(N[C@@H]1c1ccccc1)C(=O)Nc1ccc(Br)cc12` (stereo not given in full), the growth is reported as 5.34% (active).
Compound `O=C(NNC(=O)c1ccc(OCc2nc3ccc(Cl)cc3[nH]2)cc1)Nc1ccc(Cl)c(C(F)(F)F)c1` has a growth of 33.3%.
For `O=C(Cc1c(-c2ccccc2[N+](=O)[O-])n(-c2ncnc3c2c(-c2ccccc2)c(-c2ccccc2)n3Cc2ccccc2)[nH]c1=O)c1ccc(Cl)c(Cl)c1`, the growth was 8.7% (active).
In the case of `CCCSc1nnc(-c2c(C)nc3sccn23)o1`, the growth is reported as 86.6%.
`COc1sc(/C=N/NC(=O)c2[nH]c3ccc(Br)cc3c2-c2ccccc2)cc1Br` gave a growth of 19.4%.
In the case of `C=CCSc1nnc(-c2ccc(-c3nc4ccccc4[nH]3)cc2)o1`, the growth is reported as 57.5%.
`C=CC(=O)N1CCN(c2ccc3nc4c(nc3c2C(F)(F)F)C(=O)c2ncccc2C4=O)CC1` was tested, and the growth was -4.79% (active).
In the case of `COc1ccc2[nH]cc(-c3cc4nc(-c5cn(C)c6ncccc56)cc(N)n4n3)c2c1`, the growth is reported as 9.79% (active).
In the case of `C#CCCCNCCNc1ccnc2cc(Cl)ccc12`, the growth is reported as 73.1%.
`COc1ccc(C(=O)c2cc(C(C)=O)c3c(C)cc(C)cn23)cc1` was tested, and the growth was 82.9%.
`COc1ccc(C(=O)NNC(=O)CSc2nc3sc4c(c3c(=O)n2-c2ccc(Cl)cc2)CCCC4)cc1` was tested, and the growth was 80.6%.
With `O=C(Cn1c(-c2ccccc2)nc2ccccc21)N=Nc1c(O)[nH]c2ccc(Br)cc12` the growth was 9.01% (active).
`CC(C)C[C@H](NC(=O)[C@@H]1CCCCCCCCCCC(=O)N[C@@H](CC(=O)N2CCC[C@@H]2C2CCCC2)C(=O)N1)B(O)O` was tested, and the growth was 8.18% (active).
`O=C(N/N=C/c1c[nH]c2ccccc12)Nc1ccccc1Cl` showed a growth of 26.5%.
Compound `COc1cc(CNC(=O)C[C@H](C)CCC=C(C)C)ccc1OCc1cn(-c2ccccc2F)nn1` has a growth of 87.9%.
In the case of `Cc1cccc(-c2ccccc2Oc2ccc3nnc(Cl)n3n2)c1`, the growth is reported as 103%.
In the case of `Fc1ccc(Nc2nnc(-c3c[nH]c4ccccc34)o2)cc1`, the growth is reported as 70.8%.
With `COc1c(B(O)O)cc(F)cc1-c1nc2ccc3[nH]ncc3c2c2c1COCC2` the growth was 83.1%.
`CC1CCc2c(sc3nc(SCC(=O)c4cccc(Br)c4)n(-c4ccccc4)c(=O)c23)C1` (stereo not given) gave a growth of 56.6%.
In the case of `Cc1oc(-c2ccccc2)nc1CN[C@@H]1C[C@@H]2C[C@H]([C@H]1C)C2(C)C`, the growth is reported as 30.8%.
With `COc1cncc(-c2ccc3ncnc(N4CCc5ccc(Cl)cc54)c3c2)c1` the growth was 6.75% (active).
`COc1cc(C2CC(c3cc(OC)c(OC)c(OC)c3)=Nc3c(N)nc(N)nc3N2)ccc1Oc1nc(Nc2ccc(F)cc2)nc(N(C)C)n1` (stereo not given) gave a growth of 33.8%.
`O=CNc1cccc(-n2cnc3cc(-c4ccc(O)cc4)ccc32)c1` showed a growth of 49%.
`Cc1ccc(O)cc1Nc1nc(SCCN2CCOCC2)nc2c1cnn2CC(Cl)c1ccc(Br)cc1` (stereo not given) gave a growth of 17%.
For `COc1ccc(-c2cc(-c3ccccc3)c(C#N)c(=O)[nH]2)cc1S(N)(=O)=O`, the growth was 97.2%.
